# According to publication PMC5540273 (PLoS ONE, 2017):
# Read-outs that look alike come from different tables or passages of the source.
# How the values were obtained:
# DCAMKL2 = test system: T1, DCAMKL2; details: concentration: 1 μM, replicates: in singlicate; n = 1
# T1 construct: gene DCLK2
# DCAMKL3 = test system: T2, DCAMKL3; details: concentration: 1 μM, replicates: in singlicate; n = 1
# T2 construct: gene DCLK3
# DDR1 = details: concentration: 1 μM, replicates: in singlicate; n = 1
# DDR2 = details: concentration: 1 μM, replicates: in singlicate; n = 1
# DLK = test system: T3, DLK; details: concentration: 1 μM, replicates: in singlicate; n = 1
# T3 construct: gene MAP3K12
# DMPK2 = test system: T4, DMPK2; details: concentration: 1 μM, replicates: in singlicate; n = 1
# T4 construct: gene CDC42BPG
# DMPK = details: concentration: 1 μM, replicates: in singlicate; n = 1
# DRAK1 = test system: T5, DRAK1; details: concentration: 1 μM, replicates: in singlicate; n = 1
# T5 construct: gene STK17A
# DRAK2 = test system: T6, DRAK2; details: concentration: 1 μM, replicates: in singlicate; n = 1
# T6 construct: gene STK17B
# DYRK1A = details: concentration: 1 μM, replicates: in singlicate; n = 1
# DYRK1B = details: n = 1
# DYRK2 = details: concentration: 1 μM, replicates: in singlicate; n = 1
# EGFR = details: concentration: 1 μM, replicates: in singlicate; n = 1
# EIF2AK1 = details: n = 1
# EPHA1 = details: concentration: 1 μM, replicates: in singlicate; n = 1
# EPHA2 = details: concentration: 1 μM, replicates: in singlicate; n = 1
# EPHA3 = details: concentration: 1 μM, replicates: in singlicate; n = 1
# EPHA4 = details: concentration: 1 μM, replicates: in singlicate; n = 1
# EPHA5 = details: concentration: 1 μM, replicates: in singlicate; n = 1
# EPHA6 = details: n = 1
# [1] = concentration: 1 μM, replicates: in singlicate
# 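Also: KINOMEscan kinase panel screen.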
smiles,measurement,setting,value
CN(c1ccc(NC(=O)Nc2cccc(Cl)c2)cc1)c1ccnc(N)n1.Cl [GW830707],%Inh,DCAMKL2,0%
same,%Inh,DCAMKL3,4%
same,%Inh,DDR1,97.7%
same,%Inh,DDR2,99.3%
same,%Inh,DLK,0%
same,%Inh,DMPK2,0%
same,%Inh,DMPK,4%
same,%Inh,DRAK1,0%
same,%Inh,DRAK2,17%
same,%Inh,DYRK1A,0%
same,%Inh,DYRK1B; [1],14%
same,%Inh,DYRK2,14%
same,%Inh,EGFR,10%
same,%Inh,EIF2AK1; [1],0%
same,%Inh,EPHA1,8%
same,%Inh,EPHA2,18%
same,%Inh,EPHA3,15%
same,%Inh,EPHA4,17%
same,%Inh,EPHA5,33%
same,%Inh,EPHA6; [1],48%
Nc1ncc(-c2ccc3nccc(-c4ccncc4)c3c2)cc1S(=O)(=O)N1CCCCC1 [GSK1693850],%Inh,DCAMKL2,0%
same,%Inh,DCAMKL3,0%
same,%Inh,DDR1,2%
same,%Inh,DDR2,12%
same,%Inh,DLK,42%
same,%Inh,DMPK2,15%
same,%Inh,DMPK,0%
same,%Inh,DRAK1,0%
same,%Inh,DRAK2,5%
same,%Inh,DYRK1A,8%
same,%Inh,DYRK1B; [1],2%
same,%Inh,DYRK2,22%
same,%Inh,EGFR,1%
same,%Inh,EIF2AK1; [1],0%
same,%Inh,EPHA1,0%
same,%Inh,EPHA2,21%
same,%Inh,EPHA3,22%
same,%Inh,EPHA4,3%
same,%Inh,EPHA5,0%
same,%Inh,EPHA6; [1],0%
Cn1cc(-c2cnc(N)c3c(-c4ccc5c(c4)CCN5C(=O)Cc4ccccc4)csc23)cn1 [GSK2593074],%Inh,DCAMKL2,0%
same,%Inh,DCAMKL3,5%
same,%Inh,DDR1,97.7%
same,%Inh,DDR2,24%
same,%Inh,DLK,0%
same,%Inh,DMPK2,81%
same,%Inh,DMPK,0%
same,%Inh,DRAK1,0%
same,%Inh,DRAK2,9%
same,%Inh,DYRK1A,0%
same,%Inh,DYRK1B; 1 µM,0%
same,%Inh,DYRK2,8%
same,%Inh,EGFR,3%
same,%Inh,EIF2AK1; 1 µM,7%
same,%Inh,EPHA1,11%
same,%Inh,EPHA2,0%
same,%Inh,EPHA3,0%
same,%Inh,EPHA4,11%
same,%Inh,EPHA5,0%
same,%Inh,EPHA6; 1 µM,11%
O=C(O)C(F)(F)F.O=c1[nH]ccc2nc(N[C@@H]3CCNC3)nc(Nc3ccc4c(c3)S(=O)(=O)CC4)c12 [GSK2181306],%Inh,DCAMKL2,84%
same,%Inh,DCAMKL3,98.4%
same,%Inh,DDR1,0%
same,%Inh,DDR2,5%
same,%Inh,DLK,72%
same,%Inh,DMPK2,45%
same,%Inh,DMPK,97.5%
same,%Inh,DRAK1,99.5%
same,%Inh,DRAK2,92.1%
same,%Inh,DYRK1A,35%
same,%Inh,DYRK1B; [1],81%
same,%Inh,DYRK2,52%
same,%Inh,EGFR,33%
same,%Inh,EIF2AK1; [1],4%
same,%Inh,EPHA1,12%
same,%Inh,EPHA2,7%
same,%Inh,EPHA3,93.9%
same,%Inh,EPHA4,16%
same,%Inh,EPHA5,0%
same,%Inh,EPHA6; [1],16%
CC(C)(C)c1ccc(C(=O)Nc2cn3cc(-n4ccnc4)ccc3n2)cc1,%Inh,DCAMKL2,0%
same,%Inh,DCAMKL3,0%
same,%Inh,DDR1,0%
same,%Inh,DDR2,2%
same,%Inh,DLK,0%
same,%Inh,DMPK2,4%
same,%Inh,DMPK,0%
same,%Inh,DRAK1,20%
same,%Inh,DRAK2,35%
same,%Inh,DYRK1A,91.4%
same,%Inh,DYRK1B; [1],94.8%
same,%Inh,DYRK2,67%
same,%Inh,EGFR,9%
same,%Inh,EIF2AK1; [1],0%
same,%Inh,EPHA1,0%
same,%Inh,EPHA2,0%
same,%Inh,EPHA3,16%
same,%Inh,EPHA4,0%
same,%Inh,EPHA5,0%
same,%Inh,EPHA6; [1],12%
Cc1nn2c(=O)cc(N3CCO[C@H](C)C3)nc2n1Cc1cccc(Cl)c1Cl [GSK2373693],%Inh,DCAMKL2,6%
same,%Inh,DCAMKL3,34%
same,%Inh,DDR1,18%
same,%Inh,DDR2,0%
same,%Inh,DLK,0%
same,%Inh,DMPK2,0%
same,%Inh,DMPK,1%
same,%Inh,DRAK1,0%
same,%Inh,DRAK2,11%
same,%Inh,DYRK1A,48%
same,%Inh,DYRK1B; [1],11%
same,%Inh,DYRK2,12%
same,%Inh,EGFR,28%
same,%Inh,EIF2AK1; [1],1%
same,%Inh,EPHA1,1%
same,%Inh,EPHA2,21%
same,%Inh,EPHA3,0%
same,%Inh,EPHA4,0%
same,%Inh,EPHA5,0%
same,%Inh,EPHA6; [1],0%
O=C(O)C(F)(F)F.O=c1[nH]ccc2nc(N[C@@H]3CCNC3)nc(Nc3cc(Cl)cc(Cl)c3)c12 [GSK2188764],%Inh,DCAMKL2,52%
same,%Inh,DCAMKL3,82%
same,%Inh,DDR1,0%
same,%Inh,DDR2,18%
same,%Inh,DLK,43%
same,%Inh,DMPK2,41%
same,%Inh,DMPK,98.3%
same,%Inh,DRAK1,99.7%
same,%Inh,DRAK2,79%
same,%Inh,DYRK1A,3%
same,%Inh,DYRK1B; [1],21%
same,%Inh,DYRK2,36%
same,%Inh,EGFR,25%
same,%Inh,EIF2AK1; [1],18%
same,%Inh,EPHA1,6%
same,%Inh,EPHA2,0%
same,%Inh,EPHA3,72%
same,%Inh,EPHA4,0%
same,%Inh,EPHA5,0%
same,%Inh,EPHA6; [1],0%
N#CC1(c2cccc(C(=O)Nc3cccc(Oc4ccc5nc(NC(=O)C6CC6)sc5n4)c3)c2)CC1,%Inh,DCAMKL2,0%
same,%Inh,DCAMKL3,0%
same,%Inh,DDR1,98.6%
same,%Inh,DDR2,99.2%
same,%Inh,DLK,0%
same,%Inh,DMPK2,6%
same,%Inh,DMPK,5%
same,%Inh,DRAK1,2%
same,%Inh,DRAK2,7%
same,%Inh,DYRK1A,0%
same,%Inh,DYRK1B; [1],1%
same,%Inh,DYRK2,0%
same,%Inh,EGFR,36%
same,%Inh,EIF2AK1; [1],0%
same,%Inh,EPHA1,76%
same,%Inh,EPHA2,97.1%
same,%Inh,EPHA3,50%
same,%Inh,EPHA4,81%
same,%Inh,EPHA5,89%
same,%Inh,EPHA6; [1],91.3%
CC(C)c1nc(-c2ccc(F)c(NS(=O)(=O)c3c(F)cccc3F)c2)c(-c2ccnc(Nc3ccc(N4CCOCC4)nc3)n2)s1 [GSK1804250],%Inh,DCAMKL2,0%
same,%Inh,DCAMKL3,30%
same,%Inh,DDR1,82%
same,%Inh,DDR2,56%
same,%Inh,DLK,68%
same,%Inh,DMPK2,26%
same,%Inh,DMPK,6%
same,%Inh,DRAK1,15%
same,%Inh,DRAK2,0%
same,%Inh,DYRK1A,7%
same,%Inh,DYRK1B; [1],0%
same,%Inh,DYRK2,2%
same,%Inh,EGFR,82%
same,%Inh,EIF2AK1; [1],67%
same,%Inh,EPHA1,96.2%
same,%Inh,EPHA2,17%
same,%Inh,EPHA3,31%
same,%Inh,EPHA4,30%
same,%Inh,EPHA5,1%
same,%Inh,EPHA6; [1],50%
CN(C)CCNS(=O)(=O)c1ccc(-c2ccnc3[nH]ccc23)cc1 [GSK977620],%Inh,DCAMKL2,16%
same,%Inh,DCAMKL3,15%
same,%Inh,DDR1,7%
same,%Inh,DDR2,0%
same,%Inh,DLK,26%
same,%Inh,DMPK2,30%
same,%Inh,DMPK,74%
same,%Inh,DRAK1,71%
same,%Inh,DRAK2,28%
same,%Inh,DYRK1A,69%
same,%Inh,DYRK1B; [1],47%
same,%Inh,DYRK2,64%
same,%Inh,EGFR,37%
same,%Inh,EIF2AK1; [1],0%
same,%Inh,EPHA1,24%
same,%Inh,EPHA2,14%
same,%Inh,EPHA3,0%
same,%Inh,EPHA4,0%
same,%Inh,EPHA5,0%
same,%Inh,EPHA6; [1],0%
